Source: PubChem BioAssay AID1240 (Sanford-Burnham Center for Chemical Genomics, 2008)
Among all 50,000 compounds or so, about 800 (1.6%) showed an effect of 50% or more. What follows is part of a selection rich in strong results, with near analogues and random picks from the rest.

Each compound was assayed against Bcl-2-like protein 10 (Homo sapiens) (UniProt Q9HD36) (assay: TR3 peptide-Bcl-B binding displacers, biochemical primary FP assay, phenotype converters (AID 1240;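 note: 0% = Bcl-B with tracer peptide and DMSO and 100% = tracer peptide lacking Bcl-B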)). Conditions: GST-Bcl-B / FITC-TR3 peptide fluorescence polarization; stronger effect = higher value; compound at 3.75 mg/L.
Chain of Bcl-2-like protein 10 (Homo sapiens) (Q9HD36 whole entry, looked up): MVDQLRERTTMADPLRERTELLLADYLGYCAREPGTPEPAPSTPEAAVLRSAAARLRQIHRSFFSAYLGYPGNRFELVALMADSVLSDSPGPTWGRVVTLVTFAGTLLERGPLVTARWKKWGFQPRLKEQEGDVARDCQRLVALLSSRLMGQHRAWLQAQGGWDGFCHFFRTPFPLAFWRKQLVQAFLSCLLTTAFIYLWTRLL

| SMILES | displacement |
| --- | --- |
| O=C(Nc1cccc(-c2nc3ccccc3s2)c1)c1ccc(-c2ccc([N+](=O)[O-])cc2)o1 | 70% |
| COc1ccc(-c2nc3ccccc3o2)cc1NC(=O)c1ccc(Br)o1 | 63% |
| CCCCc1ccc(-c2csc(/C(C#N)=C/c3ccc(OC)c(OC)c3)n2)cc1 | 4.8% |
| O/N=C/c1cn(-c2ccccc2)nc1-c1ccc(Cl)cc1 | -3.8% |
| Cc1ccc(OCC(=O)NCc2ccco2)c(C)c1 | -2.9% |
| O=C(O)CCCN1C(=O)/C(=C\c2cccc(O)c2)SC1=S | 0.6% |
| O=C1N/C(=N/N=C/c2ccccc2O)SC1Cc1ccccc1 (centres undefined) | 1.4% |
| C=CCN1C(=O)/C(=C\c2ccc(-c3ccc([N+](=O)[O-])cc3Cl)o2)C(=O)NC1=S | 21% |
| C=CCn1c(SCCC)nc2sc3c(c2c1=O)CCc1ccccc1-3 | 0.4% |
| CCOC(=O)c1c(-c2ccccc2)oc2ccc(OC(=O)c3ccco3)cc12 | 99.8% |
| COc1ccc(C2CC(=O)C3=C(C2)Nc2ccccc2NC3c2ccc(NC(C)=O)cc2)cc1OC (centres undefined) | -4.9% |
| CC(C)(C)C1(O)CC(C(F)(F)F)=NN1C(=O)COc1ccccc1 (centres undefined) | -7.4% |
| O=[N+]([O-])c1ccc(N2CCN(S(=O)(=O)c3ccccc3)CC2)cc1NCCc1ccccc1 | 7.8% |
| O=S(=O)(Nc1ccc(O)cc1)c1cc(Cl)ccc1Cl | -0.2% |
| Cc1ccc(-c2nc3ncccc3o2)cc1NC(=O)/C=C/c1ccco1 | 116% |
| O=C1C(=O)N(c2nncs2)C(c2ccc(Cl)cc2)/C1=C(\O)c1ccc(F)cc1 (centres undefined) | 20.8% |
| O=C1NC(=Nc2cccnc2)S/C1=C\c1cccc(F)c1 | 146% |
| COc1ccc(/C=C2/SC(=O)N(CNc3ccc(Br)cc3C)C2=O)c(OC)c1 | 31.7% |
| Cc1cc(/C=C2\C(=O)NC(=O)N(c3cccc(F)c3)C2=O)c(C)n1-c1cccc([N+](=O)[O-])c1 | 12.3% |
| Cc1c(C=O)c(=O)oc2c3c4c(cc12)CCCN4CCC3 | 148% |
| COc1ccc(Cl)cc1NC(=O)c1cccc(F)c1 | -13.8% |
| O=C1C(C=NCc2ccc3c(c2)OCO3)=C(O)c2ccccc21 | 134% |

| SMILES | displacement |
| --- | --- |
| N#C/C(=C(/O)CO/N=C/c1ccccc1Cl)c1nc2ccccc2[nH]1 | 53.6% |
| NC(=O)C1CCN(C(=O)c2ccc([N+](=O)[O-])cc2)CC1 | 4.4% |
| O=C(NC(=S)Nc1ccc(Cl)c(-c2nc3ccccc3s2)c1)c1ccco1 | 5.8% |
| CCOC(=O)c1ccc(NC(=O)/C=C/c2ccc(Cl)cc2)cc1 | 16.8% |
| Nc1c(Cc2ccccc2)ccc2c1C(=O)c1ccccc1C2=O | 10.3% |
| CCOc1cccc(C(=O)Nc2ccc(C(=O)Nc3cccc(-c4nc5ccccc5o4)c3)cc2)c1 | 0.7% |
| Cc1cc(/C=C2/NC(=O)NC2=O)c(C)n1-c1ccc(Cl)cc1 | 10.7% |
| COc1cccc(C2C(C(=O)Nc3ccccc3)=C(C)N=c3s/c(=C\c4ccc(O)cc4)c(=O)n32)c1 (centres undefined) | -6.7% |
| COc1ccc(C2C(C(C)=O)=C(Nc3ccc(Br)cc3)CC(C)(O)C2C(C)=O)cc1 (centres undefined) | 90.9% |
| COc1ccc(C2/C(=C(\O)c3ccc(F)cc3)C(=O)C(=O)N2c2nncs2)cc1 (centres undefined) | 11% |
| Cc1ccc(N2C(=O)NC(=O)/C(=C\c3ccsc3)C2=O)cc1 | 66.1% |
| Cc1ccc(-c2nnc(N)s2)cc1C | 5.1% |
| O=C(Cc1cccs1)NCC1CCCO1 (centres undefined) | 14.5% |
| CC1(C)CC(=O)C2=C(C1)c1c(ccc3ccccc13)NC2c1cccs1 (centres undefined) | 7.2% |
| N#Cc1c(-c2ccc(O)cc2)c(C#N)c2nc3ccccc3n2c1N | 12.5% |
| COc1ccc(Cl)cc1NS(=O)(=O)c1cccc([N+](=O)[O-])c1 | 72.8% |
| COC(=O)CN1C(=O)/C(=C\c2cccc(O)c2)SC1=S | 0% |
| Cn1c(=O)c(-c2ccccc2N)nc2ccccc21 | -5.4% |
| Cc1ccc(S(=O)(=O)Nc2ccccc2C(=O)Nc2ccccc2)cc1 | 9.6% |
| COC(=O)C1=C(C(=O)OC)C2(OC1c1cccc(F)c1)C(=O)c1ccccc1C2=O (centres undefined) | -0.3% |
| COc1ccc2c(c1)OCC/C2=N\OC(=O)c1ccccc1OC | -7.8% |
| COc1ccc(C(CC(=O)c2ccc(C)cc2)Nc2ccc(I)cc2)cc1OC (centres undefined) | -7% |

| SMILES | displacement |
| --- | --- |
| Cc1ccccc1-c1nc2ccccc2c(=O)n1/N=C/c1ccc([N+](=O)[O-])cc1 | 12.8% |
| O=C(c1ccc(Br)cc1)N1CCN(c2nc3ccc([N+](=O)[O-])cc3s2)CC1 | 3.2% |
| COc1cc(/C=C2/C(=N)N3N=C(C(C)C)SC3=NC2=O)cc(Cl)c1OCCOc1ccccc1 | -39% |
| Cn1c(=O)cc(-c2ccccc2)c2ccccc21 | 7.4% |
| COc1ccc(/C=C2/Sc3ccccc3C2=O)cc1[N+](=O)[O-] | -5.3% |
| CCOC(=O)C1=C(c2ccccc2)N=c2s/c(=C\c3ccco3)c(=O)n2C1c1cccc(OC)c1OC (centres undefined) | 76.4% |
| O=c1c2ccccc2nc(SCc2ccccc2)n1Cc1ccccc1 | -0.7% |
| COc1ccc(C2NC(=O)NC(C)=C2C(=O)Nc2cccc(Cl)c2)cc1 (centres undefined) | 11.4% |
| CC(=O)NC1=NC(=O)/C(=C/c2cc(Cl)ccc2OCc2c(F)cccc2Cl)S1 | 112% |
| CCOC(=O)C1=C(O)/C(=C\c2ccc(OCC)cc2)N=C1C | 18.1% |
| O=c1oc2ccccc2cc1-c1nc(-c2ccc(Cl)c(Cl)c2)cs1 | 61.2% |
| O=C(NCc1ccc2c(c1)OCO2)c1ccccc1F | 14.1% |
| O=c1[nH]c(/C=C/c2ccccc2)c([N+](=O)[O-])c(=O)[nH]1 | 18.1% |
| CCOC(=O)c1nc(NC(=O)/C=C/c2ccco2)sc1C | 73.7% |
| CCN1C(=O)/C(=C\c2ccc(Br)cc2)SC1=S | 7.1% |
| Nc1cc(-c2ccc(Br)cc2)nn1Cc1ccc(Cl)cc1 | -1.3% |
| Brc1ccc2nc(N3CCNCC3)nc(-c3ccccc3)c2c1 | -8.1% |
| O=C1NC(=O)N(c2ccccc2)C(=O)/C1=C\c1ccc(-c2ccc([N+](=O)[O-])cc2Br)o1 | -14.8% |
| CCCC1=NN2C(=N)/C(=C/c3ccc(-c4ccc([N+](=O)[O-])cc4Br)o3)C(=O)N=C2S1 | 129% |
| O=C(Nc1ccc2nc(SCCOc3ccccc3)sc2c1)c1ccccc1Cl | -3.4% |
| CCCCOC(=O)c1cccc(NC(=O)COc2ccc3c(C)cc(=O)oc3c2)c1 | -41.8% |
| Cc1ccc2nc(-c3ccc(OC(=O)c4ccccc4F)cc3)sc2c1 | 76.4% |

| SMILES | displacement |
| --- | --- |
| O=c1sc2ccccc2c(N2CCN(c3ccccc3)CC2)c1[N+](=O)[O-] | -11.1% |
| COc1cc(/C=c2\sc3nc4ccccc4n3c2=O)cc(Br)c1OCc1ccccc1F | 13.9% |
| CN(C)c1ccc(/C=C/C=C2/SC(N)=NC2=O)cc1 | -17.2% |
| CCCCOc1ccc(N2C(=O)c3cccc4cccc(c34)C2=O)cc1 | 0.2% |
| COc1ccc(Br)cc1C(=O)Nc1ccc(C)cc1[N+](=O)[O-] | 27.4% |
| Cc1cc(C=C2C(=O)NC(=S)NC2=O)c(-c2ccccc2)n1-c1ccccc1 | 162% |
| Cc1cc(C)c2oc(-c3ccc(NC(=O)c4cccc([N+](=O)[O-])c4C)cc3)nc2c1 | -3.8% |
| Fc1ccc(-c2ccc(/C=N/n3cnnc3)o2)cc1 | 7.8% |
| CC(=O)N(c1ccccc1)c1nnc(C)s1 | -0.3% |
| O=[N+]([O-])c1ccccc1C=Nc1cc2c(cc1Br)OCCO2 | -4.8% |
| Cc1ccc(C(=O)Nc2ccc(N3CCOCC3)cc2)cc1C | 0.3% |
| COC(=O)c1ccc(-n2c(C)cc(/C=C3\C(=O)NC(=O)N(c4ccc(OC)cc4)C3=O)c2C)cc1 | 115% |
| O=C(Nc1ccc2c(c1)OCO2)c1ccccc1[N+](=O)[O-] | -5.9% |
| COc1ccc(/C=C(/C#N)c2nc(-c3ccc(Br)cc3)cs2)cc1OC | 101% |
| COc1ccccc1/C=C1\SC(=S)N(CCC(=O)NNC(=O)c2ccccc2O)C1=O | 14.7% |
| Cn1nnnc1SCC(=O)Nc1ccccc1 | 4.1% |
| COCCN1C(=O)/C(=C\c2ccc3c(c2)OCO3)C(C(=O)OC)=C1C | -8% |
| COc1ccccc1NC(=O)C1=C(C)NC(=O)NC1c1cccc([N+](=O)[O-])c1 (centres undefined) | -7.1% |
| COc1cccc(NS(=O)(=O)c2ccc(OC)c(Br)c2)c1 | -4.6% |
| COC(=O)C(C)N(C(=O)c1ccc(C(=O)c2ccccc2)cc1)c1c(C)cccc1C (centres undefined) | 10.7% |
| CCC(=O)Nc1cccc2c1C(=O)c1ccccc1C2=O | 11.2% |
| CCCC1=C(C(=O)OCC)C(c2ccc(CC)cc2)NC(=O)N1 (centres undefined) | -8.5% |

| SMILES | displacement |
| --- | --- |
| COc1ccccc1OCCn1cc(/C=C2/C(=O)NC(=O)N(c3ccccc3)C2=O)c2ccccc21 | 1.6% |
| COc1ccc(OC)c2c1C(=O)c1ccccc1C2=O | 101% |
| COc1ccc(Br)cc1C(=O)Nc1cccc(-c2nc3cc(C)ccc3o2)c1C | 20.2% |
| Cn1c(=O)cc2c3c(c(N)ccc31)C(=O)c1ccccc1-2 | 139% |
| Cc1no[n+]([O-])c1COc1ccc(C=C2C(=O)NC(=O)NC2=O)cc1 | 2.5% |
| COc1ccccc1N1C(=O)/C(=C/c2ccc(N(C)C)cc2)SC1=S | -8.2% |
| CCOc1cc([N+](=O)[O-])cc(/C=C2/SC(=S)NC2=O)c1O | 14% |
| O=[N+]([O-])c1cccc(S(=O)(=O)NCc2ccccc2)c1 | -3.3% |
| CC(C)c1ccc(C2OC3(C(=O)c4ccccc4C3=O)C3C(=O)N(c4ccc(Cl)c(Cl)c4)C(=O)C23)cc1 (centres undefined) | 4.5% |
| O=C(c1ccc([N+](=O)[O-])cc1)N1CCN(c2nc(-c3ccccc3)c3cc(Cl)ccc3n2)CC1 | 17.5% |
| Cc1cc(-n2cc(C=O)c(-c3ccccc3)n2)nc2ccccc12 | 75.4% |
| Cc1cccc(/C=C2/SC(=S)N(Cc3ccccc3)C2=O)c1 | 13.4% |
| Cc1cc(C)c(-c2nn(-c3ccccc3)cc2C=O)c(C)c1 | 10.9% |
| COc1ccc(NC(=O)/C(C#N)=C/c2cn(CC(=O)Nc3ccccc3)c3ccccc23)cc1 | -21.4% |
| Cc1ccccc1CNC(=O)CN(c1ccc(Oc2ccccc2)cc1)S(C)(=O)=O | 7.2% |
| Cc1ccc(S(=O)(=O)Oc2ccc(/C=C3\SC(=S)NC3=O)cc2)cc1 | -32.2% |
| COc1ccc([N+](=O)[O-])cc1NCc1cccnc1 | 3.1% |
| Cc1ccc(-c2noc(-c3cccc([N+](=O)[O-])c3C)n2)cc1 | 6.9% |
| COc1cc(/C=C2/SC(=S)N(C)C2=O)ccc1OCc1ccc(Br)cc1 | 88.9% |
| O=C(Nc1cccc2ccccc12)c1cc(-c2ccco2)nc2ccccc12 | 34.2% |
| CC(=O)n1cc(/C=C2\N=C(c3ccc(C(C)(C)C)cc3)OC2=O)c2ccccc21 | 72.1% |
